Screen size: about 60,000 compounds; about 65 (0.1%) were called active. Shown is part of a subset that was picked to be rich in actives. Unmarked numbers belong to inactive results. Calls come from the whole dose curve; as a rule, active = well fitted inhibition curve with a large enough effect; inconclusive = small, poorly fitted or top-dose-only effect; inactive = no such curve, though single readings can be large or run the other way.
Potency is the fitted concentration of half-maximal effect.

Ubiquitin carboxyl-terminal hydrolase 2 (Homo sapiens), sequence (O75604 whole entry, looked up): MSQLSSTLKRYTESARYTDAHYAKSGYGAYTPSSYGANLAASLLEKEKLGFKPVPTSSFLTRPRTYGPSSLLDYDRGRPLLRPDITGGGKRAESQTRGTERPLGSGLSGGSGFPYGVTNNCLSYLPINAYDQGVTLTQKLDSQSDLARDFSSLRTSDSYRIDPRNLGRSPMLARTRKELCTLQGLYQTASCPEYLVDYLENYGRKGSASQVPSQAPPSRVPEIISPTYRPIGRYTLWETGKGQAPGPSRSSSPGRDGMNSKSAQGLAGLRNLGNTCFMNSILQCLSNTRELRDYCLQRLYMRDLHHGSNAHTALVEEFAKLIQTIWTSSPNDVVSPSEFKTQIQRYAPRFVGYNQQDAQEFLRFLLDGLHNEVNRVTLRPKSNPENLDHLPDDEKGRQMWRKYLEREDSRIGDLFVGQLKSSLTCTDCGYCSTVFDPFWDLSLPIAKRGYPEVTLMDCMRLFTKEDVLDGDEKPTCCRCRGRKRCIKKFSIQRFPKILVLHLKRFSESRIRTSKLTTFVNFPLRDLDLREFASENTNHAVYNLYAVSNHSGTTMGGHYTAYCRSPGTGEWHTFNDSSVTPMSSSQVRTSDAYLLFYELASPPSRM

In this experiment the target is Ubiquitin carboxyl-terminal hydrolase 2 (Homo sapiens) (UniProt O75604). Briefly: qHTS Assay for Inhibitors of Ubiquitin-specific Protease USP2a. Note: nearly all actives have a fitted effect of over 60% in size. The conditions noted are these: USP2a enzymatic assay; Potency: qHTS inhibition; series mostly up to 38.3 µM; activity change, negative = inhibition: at the top concentration. From the text:
NIH Molecular Libraries Screening Centers Network [MLSCN]
NIH Chemical Genomics Center [NCGC]
PI Name: Nicholson, Ben. Progenra Inc, Malvern, PA
Homeostasis of cellular proteins is maintained through a combination of synthesis and degradation. The pathway that accounts for the majority of protein degradation is the ubiquitin-proteasomal pathway. Ubiquitin (Ub) is highly conserved in all cells and the generation of a multi-Ub chain typically targets proteins for degradation by the proteasome. However, ubiquitination is highly reversible and dynamic. Deubiquitination, the reverse process, is catalyzed through the action of enzymes referred to as isopeptidases or deubiquitinating enzymes (DUBs). This group of enzymes is collectively responsible for maintaining adequate pools of free ubiquitin and regulating the ubiquitination status of cellular proteins. The class of DUBs referred to as the ubiquitin-specific proteases (USP) family functions endoproteolytically to cleave Ub chains from a wide range of protein substrates. USP2a deubiquitinates fatty acid synthase (FASN) which has recently been identified as an emerging oncology target. To identify inhibitors of USP2a a cell-free assay was employed.
The reporter enzyme chosen is phospholipase A2 (PLA2), which has an absolute requirement for a free amino terminus. Thus, fusion of a UBL to the N-terminus of PLA2 inactivates PLA2. When the UBL-PLA2 reporter enzyme is cleaved by USP2, the activated reporter can subsequently act on its substrate, which is the commercially available NBD C6-HPC (Invitrogen). Thus, this coupled assay gives a fluorescent read-out, which is generated through the cleavage of the PLA2 reporter enzyme. The assay, developed by Progenra, Inc. uses Ub-PLA2 and USP2a at near equal and low (nM) amounts and has been licensed for sale by LifeSensors, Inc. as the Ub-IsoPro1 kit.
NCGC Assay Protocol Summary:
The assay buffer, prepared fresh at the day of the assay, contains 20mM Tris-HCl pH 8.0, 2mM CaCl2, 2mM beta-Mercaptoethanol, 0.1% DMSO. 3ul of 40nM (20nM final) USP2 core, which is stored on ice, is dispensed into a medium-binding black solid Kalypsys 1,536 well plate using the Kalypsys dispenser. The assay plate is then pinned with 23nL compound with the Kalypsys pintool in columns 5-48. The controls are pinned as follows: column 1&2 two-fold dilutions of 2M NEM in duplicate; column 3 DMSO; column 4 2M NEM (final concentration 38.2mM). The assay plate is incubated at RT for 30min. Subsequently, 3uL of 40nM (20nM final) Ub-PLA2 and 40uM (20uM final) NBD C6-HPC (stored on ice and protected from light) were dispensed into the plate using the Kalypsys dispenser. Plates were read immediately (0 Hour) on an Envision (Perkin Elmer) plate reader using the following wavelengths Ex 460nm /Em 535nm. Then, the assay plates were incubated for 2.5 hours and read again on the Envision using the same settings
Data were normalized to the to AC100 inhibition (NEM). Concentration-response curves were fitted to the normalized data and the concentration-response curves were then classified based on curve quality (r2), response magnitude and degree of measured activity. The time zero reading was used to flag fluorescence artifacts.
Keywords: ubiquitination, deubiquitination, proteases, profluorescent, MLSMR, MLSCN, NIH Roadmap, qHTS, NCGC
Background: In qHTS, concentration-response curves come from the screen itself.
As for `COC1C[C@@H](O[C@@H]2C(C)C(=O)OC(C)C(C)C(O)C(C)C(=O)[C@@]3(CO3)CC(C)C(OC3OC(C)CC(N(C)C)C3O)C2C)OC(C)[C@@H]1O` (stereo partly drawn), the “activity change, negative = inhibition” value was 9.14%.
Still for that read-out and setting: in the case of `COC(=O)[C@H](C)NC(=O)Nc1ccc(OC(F)(F)F)cc1` it was 2.63%.
Still for that read-out and setting: in the case of `NC(=O)C1CC=CCC1C(=O)OCC(Cl)=C(Cl)Cl` (stereo not drawn) it was 12.5%; in that of `CC(C)NC(=O)N1CCC2(CC1)CCN(C(=O)c1cccn1C)CC2`, 8.09%.
Still for that read-out and setting: to `O=C1C2(c3ccccc3)CN(CCCO)CC1(c1ccccc1)CN(CCCO)C2` belongs -3%.
Turning to `C=C1C(=O)C23C(O)C1CCC2[C@]12COC3(O)C(O)C1C(C)(C)CC[C@H]2O` (stereo partly drawn), the “activity change, negative = inhibition” value is 37.5%.
Still for that read-out and setting: in the case of `Oc1cc(O)c2c(c1)OC(c1ccc(O)c(O)c1)C(O)C2` (stereo not drawn) it was 12.9%.
With `COc1ccc(-c2ccc(-c3noc(-c4ccncc4)n3)c(OC)n2)cc1`, the “activity change, negative = inhibition” value is 21.4%.
The same measure, in the same setting: to `CCOc1ccccc1Nc1nnc(SCc2ccc(C(=O)OC)o2)s1` belongs 10.2%; to `CCC(=O)N1c2ccc(S(=O)(=O)CCC(=O)N3CCN(c4ccccc4)CC3)cc2CC1C` (stereo not drawn), 9.9%; to `CSc1ccc(S(=O)(=O)Nc2cccc(F)c2)cc1`, 4.55%.
Still for that read-out and setting: in the case of `Cc1cccc(CC(=O)Nc2c3c(nn2-c2cccc(Cl)c2)CS(=O)C3)c1` (stereo not drawn) it was 7.15%; in that of `CC(=O)OCC(=O)[C@@]1(O)CCC2C3CCC4=CC(=O)CC[C@]4(C)C3C(=O)C[C@]21C` (stereo partly drawn), -9.52%.
On the same count and under the same terms, to `CC(=O)Nc1ccn(Cc2c(F)cccc2Cl)n1` belongs 11.9%; to `CCOc1cccc(C(=O)Nc2cccnc2)c1`, 3.24%.
For the compound `COc1ccc(C2C(C#N)=C(N)Oc3n[nH]c(C)c32)cc1CN1CCN(c2ccc(F)cc2)CC1` (stereo not drawn), the “activity change, negative = inhibition” value was 11%.
On to `CCOC(=O)N1CCN(C(=O)COc2ccc(Br)cc2)CC1`, for which the activity change, negative = inhibition was 10.7% [at 7.66 µM].
The same measure, in the same setting: in the case of `FC(F)(F)c1ccccc1-c1nc(-n2ccnc2)c2ccccc2n1` it was -26.3%; in that of `COC(=O)c1cccc(NC(=O)CN2CCC(NC(=O)c3cc(OC)c(OC)c(OC)c3)CC2)c1`, 20.6%; in that of `CC(=O)NC1CC2CCCC(C1)N2CC(=O)Nc1ccccc1` (stereo not drawn), 6.5%.
On to `CC(C)NC(=O)N1CCCC2(CCN(C(=O)c3cccn3C)CC2)C1`, for which the Potency was 10 µM (active).
With `COc1ccc(N2CCN(CCNC(=O)c3nnc(Cc4c(F)cccc4Cl)o3)CC2)cc1`, the “activity change, negative = inhibition” value is 15.6%.
Still for that read-out and setting: to `CC(C)c1nnc(NC(=O)C2CCCN2S(=O)(=O)c2ccc(Cl)cc2)s1` (stereo not drawn) belongs 9%; to `COc1cccc(C(CC(=O)NCCN2CCOCC2)NS(=O)(=O)c2ccc(C)cc2)c1OC` (stereo not drawn), 4.84%; to `CCCn1c(=O)c2ccccc2n2c(SCC(=O)/C(C#N)=C(\C)N)nnc12`, 5.46%.
With `CN1C(=O)C[C@H](c2ccccc2)C1=O`, the activity change, negative = inhibition was -7.44% [at 17.1 µM].
As for `CC(C)NC(=O)N1CC[C@@]2(CCCN(C(=O)c3cccn3C)C2)C1`, the “activity change, negative = inhibition” value is 15.7%.
Still for that read-out and setting: to `COc1ccc2occ(C(=O)c3ccc(N=C(C)N(C)C)cc3)c2c1` belongs 11.4%.
Still for that read-out and setting: in the case of `CCN(CC)CCN1C(=O)C(=O)/C(=C(/O)c2ccccc2)C1c1ccccc1F` (stereo not drawn) it was 6.03%; in that of `O=C(NCc1cccnc1)c1cn(-c2ccccc2)nc1-c1cccs1`, 28.9%.
The same measure, in the same setting: to `CCOC(=O)c1ccc(NC(=O)CSc2nnc(COc3ccccc3OC)n2C)cc1` belongs 9.55%.
As for `CC1CCN(C(=O)Cn2cc(C(=O)c3ccco3)c3ccccc32)CC1`, the “activity change, negative = inhibition” value is 184%.
The same measure, in the same setting: in the case of `CC1(C)CC(=O)C(C=NCCC2=CCCCC2)=C(O)C1` it was 6.05% [at 7.66 µM].
Still for that read-out and setting: in the case of `CC(=O)Nc1ccc(S(=O)(=O)N2CCSCC2)cc1` it was -7.08%; in that of `CCN(CC)S(=O)(=O)c1ccc(NC(=O)CN(c2cccc(F)c2)S(C)(=O)=O)cc1`, 25.7%.
In the case of `CCCc1[nH]nc2c1C(C1CC=CCC1)C(C#N)=C(N)O2` (stereo not drawn), the “activity change, negative = inhibition” value is 4.18%.
On the same count and under the same terms, to `CC(Sc1nncs1)C(=O)NCc1ccc2c(c1)OCO2` (stereo not drawn) belongs -8.75%; to `CCOC(=O)C1Cn2c(nc3c(c2=O)C(C)(CC)Cc2ccccc2-3)S1` (stereo not drawn), -7.77%; to `CC(C)(C)c1ccc(C(=O)CSc2ncn[nH]2)cc1`, -4.94%.
On the same count and under the same terms, to `COc1c2c(cc3occ(-c4ccc5c(c4)OCO5)c(=O)c13)OC(C)(C)C=C2` belongs -26.3%; to `COC(=O)Nc1ncc(CN2C(=O)c3ccccc3C2=O)s1`, 12%.
The same measure, in the same setting: to `COC(=O)COc1ccc(S(=O)(=O)N2CCOCC2)cc1` belongs 3.69%; to `c1cncc(CNc2ccnc(-c3ccc4c(c3)OCO4)n2)c1`, 23.9%.
`CCCn1c(O)c(CN2CCCC(C)C2)c(C)c(C#N)c1=O` (stereo not drawn): the “activity change, negative = inhibition” value was 4.37%.
Still for that read-out and setting: in the case of `CS(=O)(=O)N1CCC2(CC1)CN(Cc1cc(C(F)(F)F)cc(C(F)(F)F)c1)C2` it was 22.6%; in that of `Nc1nc2nc(Cl)[nH]c2c(=O)[nH]1`, 18.5%; in that of `CC12C(=O)N(n3cnnc3)C(=O)C1C1C=CC2C1` (stereo not drawn), 0.802%.
In the case of `CC1(C)C(=O)Nc2ccccc2N1C(=O)COC(=O)Cn1cnc2ccccc2c1=O`, the “activity change, negative = inhibition” value is 4.1%.
With `COc1ccc(N(C(=O)c2cccnc2)S(=O)(=O)c2ccc3c(c2)n(C)c(=O)n3C)cc1`, the “activity change, negative = inhibition” value is 2.22%.
Same read-out and setting: in the case of `Cc1oc(-c2ccccc2F)nc1CS(=O)(=O)CC(=O)NCCCN(C)C1CCCCC1` it was 7.36%; in that of `CCCS(=O)(=O)N1CCCC(C(=O)NCCN2CCCCC2C)C1` (stereo not drawn), -14%; in that of `CCOC(=O)C1=C(C)NC(C)=C(C(=O)OCC)C1C1=COCCO1`, -3.29%.
Same read-out and setting: in the case of `CN1CC(=O)N=C1N` it was 6.52%.
Same read-out and setting: in the case of `S=C1SCN(CCN2CCOCC2)CN1Cc1ccccc1` it was -1.7%.
As for `CC1C(O)CC2C(C(=O)O)=CO[C@@H](O[C@H]3OC(CO)C(O)C(O)C3O)C21` (stereo partly drawn), the “activity change, negative = inhibition” value is -4.3%.
Turning to `CCC(CCC(C)C1CCC2C3CC=C4CC(O)CC[C@@]4(C)C3CC[C@@]12C)C(C)C` (stereo partly drawn), the “activity change, negative = inhibition” value is -2.58%.
On to `Nc1nc2c(nc(Cl)n2C2OC(CO)C(O)C2O)c(=O)[nH]1` (stereo not drawn), for which the “activity change, negative = inhibition” value was -13.1%.
The same measure, in the same setting: to `Cc1ccc(S(=O)(=O)N(C)CC(=O)NC2CCCC2)cc1` belongs 6.82%; to `O=C(NCCSc1ccccc1)c1ccco1`, 4.74%.
The same measure, in the same setting: in the case of `Cn1cc(-c2nc3cnc(N4CCNCC4)nc3n(CCC#N)c2=O)c2ccccc21` it was 212%; in that of `CCOC(=O)N1CCN(C(=O)CN(c2ccc(C)c(C)c2)S(=O)(=O)c2ccccc2)CC1`, 18.3%; in that of `CCS(=O)(=O)N1CCCC(C(=O)NCCCN(C)Cc2ccccc2)C1` (stereo not drawn), 4.58%.
Still for that read-out and setting: in the case of `C=C(C)C1CC=C(CO)CC1` (stereo not drawn) it was -3.8%; in that of `CCC1=C/C(=C\c2ccc3c(c2)OCO3)C(=O)S1`, 41.1%; in that of `CC(=O)NS(=O)(=O)c1ccccc1`, 2.74%.
In the case of `Cc1ccc2c(CSc3nncs3)cc(=O)oc2c1`, the “activity change, negative = inhibition” value was 35.6%.
Same read-out and setting: to `O=C(CN1CCOCC1)Nc1c(-c2ccccc2)c2cc(Br)ccc2[nH]c1=O` belongs 21.4%; to `CC1O[C@@H](Oc2c(-c3ccc(O)c(O)c3)oc3cc(O)cc(O)c3c2=O)C(O)C(O)C1O` (stereo partly drawn), -9.94%.

Source of the values: PubChem BioAssay AID927 (National Center for Advancing Translational Sciences (NCATS), 2007).
